# Measured values taken from PubChem BioAssay (NCATS).
# Records with an inconclusive call do not appear. A call without a number means that no potency is given here. The source made the active and inactive calls. Unless noted, calls come from the whole dose curve; as a rule, active = well fitted curve in the direction sought with a large enough effect; inconclusive = small, poorly fitted or top-dose-only effect, or another doubt; inactive = no such curve, though single readings can be large; an effect the other way counts as inactive or inconclusive.
# What was measured:
# [1] = target: Glucocorticoid receptor (Homo sapiens) (UniProt P04150); assay: GR-GFP Redistribution (AID 450;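 active = compounds whose dose series gives a full or clear partial fitted curve of increased nuclear translocation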; note: potency is the fitted concentration of half-maximal effect); conditions: U2OS GR-GFP nuclear translocation, laser cytometry, 2 h
# [2] = target: Guanine nucleotide-binding protein G(i) subunit alpha-1 (Homo sapiens) (UniProt P63096); assay: qHTS Assay for Inhibitors of RGS12 GoLoco Motif Activity (Green Fluorophore) (AID 879); conditions: Galphai1/FITC-RGS12 GoLoco peptide, fluorescence polarization; series mostly up to 57.1 µM;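 note: negative values mean loss of peptide binding seen as reduced polarization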
# Procedure, shortened: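 A drop in FITC polarization marked displacement of the FITC-tagged RGS12 GoLoco peptide (10 nM) from Gαi1 (50 nM). Compounds were incubated 10 min at room temperature in Tris pH 7.5 buffer containing 150 mM NaCl, 0.1 mM GDP and 0.05% NP40; unlabeled peptide titration served as control.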
# [3] = target: Pyruvate kinase PKM (Homo sapiens) (UniProt P14618); assay: qHTS Assay for Activators of Human Muscle Pyruvate Kinase (AID 954; active = well fitted curve in the direction sought with a large enough effect, not every such curve was filed as active); conditions: purified human muscle pyruvate kinase, luciferase-coupled luminescence, 1 h; series mostly up to 57.5 µM
# Procedure, shortened: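 ATP production by PKM2 detected via luciferase luminescence after 1 h room-temperature reaction (0.1 nM enzyme, PEP at Km 0.5 mM, ADP 0.1 mM, pH 7.2 imidazole buffer). Inhibition scaled to no-enzyme control; activation referenced to 0.3 nM enzyme wells.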
# [4] = target: alpha-glucosidase (Oryza sativa, rice) (UniProt Q653V4); assay: Counterscreen for Glucocerebrosidase Inhibitors: qHTS Assay for Rice alpha-Glucosidase at pH 5.0 (AID 997); conditions: rice alpha-glucosidase enzyme activity; series mostly up to 76.9 µM
# Procedure, shortened: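 Endpoint fluorogenic assay at pH 5.0: compounds (0.7 nM to 77 uM) titrated against 4 nM rice enzyme and 400 uM 4-MU-alpha-glucoside for 20 min at room temperature; NaOH/glycine stop, read ex 365/em 440 nm, Hill-fitted AC50.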
# [5] = target: DNA repair nuclease/redox regulator APEX1 (Homo sapiens) (UniProt P27695); assay: qHTS Validation Assay for Inhibitors of the Human Apurinic/apyrimidinic Endonuclease 1 (APE1) (AID 1705; note: potency is the fitted concentration of half-maximal effect); conditions: purified APE1 endonuclease activity, fluorescence, titration; series mostly up to 57.1 µM
# Procedure, shortened: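 qHTS, 1536-well. APE1 + cpd 15 min RT → 50 nM TAMRA/BHQ-2 THF-abasic dsDNA substrate → kinetic fluorescence, 3 reads/60 s; delta(read3−read1) = reaction progress. No-enzyme buffer = negative control.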
# [6] = target: Endonuclease 4 (Escherichia coli (strain K12)) (UniProt P0A6C1); assay: Counterscreen for APE1 Inhibitors: qHTS Validation Assay for Inhibitors of Endonuclease IV (AID 1708); note: potency is the fitted concentration of half-maximal effect; conditions: E. coli endonuclease IV, DNA cleavage fluorescence; series mostly up to 57.1 µM
# Procedure, shortened: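 Enzyme (2 nM) + compound, 15 min RT; add 50 nM TAMRA/BHQ-2 THF-site dsDNA; kinetic read ex525/em598, 3 reads/60 s; activity = read 3 − read 1. Buffer Tris pH 7.5, 50 mM NaCl, 2 mM MgCl2, DTT, Tween-20.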
# [7] = target: ATP-dependent DNA helicase Q1 (Homo sapiens) (UniProt P46063); assay: qHTS Validation Assay for Inhibitors of RecQ-Like Dna Helicase 1 (RECQ1) (AID 2353); conditions: recombinant RECQ1 helicase DNA unwinding assay; series mostly up to 25.6 µM; note: potency is the fitted concentration of half-maximal effect
# Procedure, shortened: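 RECQ1T1 50 nM; forked duplex (20 bp + 30-nt ss tails) 200 nM, ATP 2 mM final; pH 8.0, 2 mM MgCl2, 2.5 ug/ml poly(dI-dC); 15 min compound preincubation; discontinuous kinetic read over 2 h at RT.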
# [8] = target: Thyrotropin receptor (Homo sapiens) (UniProt P16473); assay: qHTS Assay for Antagonists of the Thyroid Stimulating Hormone Receptor (AID 488980); conditions: TSHR-expressing cells, cAMP antagonist read-out; series mostly up to 57.5 µM
# Procedure, shortened: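 Readout is cAMP by HTRF competition between cellular cAMP and cAMP-d2 for a cryptate-labelled antibody. Antagonism was assessed in TSHR-transfected HEK293 cells stimulated with 4 nM TSH (EC80, final) in the presence of RO 20-1724.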
# [9] = target: Voltage-gated inwardly rectifying potassium channel KCNH2 (Homo sapiens) (UniProt Q12809); assay: qHTS Assay for Small Molecule Inhibitors of the Human hERG Channel Activity (AID 588834); conditions: U2OS BacMam hERG, FluxOR thallium flux fluorescence; series mostly up to 46.1 µM;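 note: top concentration of the series differs between compounds; lower thallium flux fluorescence means stronger hERG block; nearly all actives have a fitted effect of over 50% in size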
# Procedure, shortened: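 Step 1: BacMam hERG transduction of U2OS, 4 hrs RT. Step 2: overnight 37 °C, plate 2000 cells/well, 4 hr. Step 3: FluxOR load, compound 10 min, stimulate, read fluorescence.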
# [10] = Primary qHTS for inhibitors of La Crosse Virus (LACV) - induced cell death in SH-SY5Y cells (AID 1508616); conditions: SH-SY5Y LACV cytopathicity rescue, ATP luminescence, 6 d; series mostly up to 9.63 µM;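 note: top concentration of the series differs between compounds; higher means more rescue of cells from virus-induced death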
# Procedure, shortened: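 SH-SY5Y, 6000 cells/well; cpd via pin tool in DMSO; LACV 0.01 MOI; 6 d 37C 5% CO2; ATPLite, 5 min RT; luminescence normalized to ±virus DMSO controls.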
# [11] = Primary qHTS for small molecule stabilizers of the endoplasmic reticulum resident proteome: Secreted ER Calcium Modulated Protein (SERCaMP) assay (AID 1508630); conditions: SH-SY5Y GLuc-SERCaMP (Gaussia luciferase released on ER calcium loss) secretion, thapsigargin, luminescence; series mostly up to 38.4 µM
# Procedure, shortened: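 The SH-SY5Y reporter protocol was run at 3 concentrations up to 38.3 uM (primary) or 11 concentrations (follow-up): 16 h compound, 100 nM thapsigargin for 4 h, then extracellular luciferase luminescence.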
# [12] = target: Thioredoxin reductase 1, cytoplasmic (Rattus norvegicus) (UniProt O89049); assay: qHTS Assay for Inhibitors of Mammalian Selenoprotein Thioredoxin Reductase 1 (TrxR1) (AID 488773); conditions: purified TrxR1 enzyme activity; Potency: inhibition; series mostly up to 57.1 µM;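 note: drop in NADPH fluorescence over an 8 min run after selenite addition; nearly all actives have a fitted effect of over 40% in size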
# Procedure, shortened: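 Inhibition is scored from the loss of NADPH fluorescence between first and last reads of an 8-min kinetic run. Selenite (400 uM) was the substrate, added after 15 min compound preincubation at room temperature.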
# [13] = target: ATPase family AAA domain-containing protein 5 (Homo sapiens) (UniProt Q96QE3); assay: Validation screen for small molecules that inhibit ELG1-dependent DNA repair in human embryonic kidney (HEK293T) cells expressing luciferase-tagged ELG1 (AID 493107); conditions: HEK293T ELG1-luciferase level, luminescence, 5-fluorouridine co-treatment, 16 h; series mostly up to 46.1 µM; note: potency is the fitted concentration of half-maximal effect; nearly all actives have a fitted effect of over 70% in size
# Procedure, shortened: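 Cells are dispensed in 1536-well format, then 5-fluorouridine and compound are pinned in. After a 16 hr incubation at 37 °C and 5% CO2, ONE-Glo is added and luciferase measured on a CCD imager.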
# [14] = qHTS for Inhibitors of ATXN expression: Validation (AID 588378); conditions: cell-based ATXN2 expression reporter assay, luminescence; series mostly up to 57.1 µM; note: nearly all actives have a fitted effect of over 75% in size; note: potency is the fitted concentration of half-maximal effect
# Procedure, shortened: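 Compounds were pinned onto attached HEK293 cells carrying an ATXN2-firefly luciferase construct and incubated 24 hrs at 37 degrees C. Each well then received a fluorescent viability reagent followed by luciferase substrate for end-point luminescence.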
# [15] = Primary qHTS for inhibitors of nuclear receptor binding SET domain protein 2 (NSD2) in an RCH-ACV wild type WT cells (2C) (AID 1645877); conditions: RCH-ACV (leukaemia line) NSD2 WT (2C) viability, CellTiter-Glo, 72 h; series mostly up to 44.9 µM; note: potency is the fitted concentration of half-maximal effect; nearly all actives have a fitted effect of over 70% in size
# [16] = target: Calcium and integrin-binding protein 1 (Homo sapiens) (UniProt Q99828); assay: Validation qHTS for Identification of Calcium Integrin Binding protein 1 (CIB1) Competitor (AID 1508618); conditions: CIB1-GST / FITC-alphaIIb peptide fluorescence polarization; series mostly up to 114 µM
# Procedure, shortened: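 CIB1-GST (1 uM final) incubated 15 min at room temperature with compounds (up to 114 uM), then FITC-labelled alphaIIb peptide (100 nM) added. FP read (Ex 480/Em 540) after 15 min, pH 7.4 buffer containing 5 mM CaCl2.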
# [17] = target: Catechol O-methyltransferase (Homo sapiens) (UniProt P21964); assay: Confirmatory Screen for Target Class Profiling of Small Molecule Inhibitors of Methyltransferases (AID 1745852; calls by dose curve); conditions: MTase-Glo luminescence, SAH detection, recombinant enzyme; measured here: COMT max response; stronger effect = lower value
# [18] = target: Guanidinoacetate N-methyltransferase (Homo sapiens) (UniProt Q14353); assay: as above; conditions: MTase-Glo luminescence, SAH detection, recombinant enzyme; activity change, negative = inhibition: at 57.3 µM (top of the series) unless noted; series mostly up to 57.3 µM
# [19] = target: Nicotinamide N-methyltransferase (Homo sapiens) (UniProt P40261); assay: as above; conditions: MTase-Glo luminescence, SAH detection, recombinant enzyme; measured here: NNMT max response; stronger effect = lower value
# [20] = target: Phenylethanolamine N-methyltransferase (Homo sapiens) (UniProt P11086); assay: as above; conditions: MTase-Glo luminescence, SAH detection, recombinant enzyme; measured here: PNMT max response; stronger effect = lower value
# Sequence of Phenylethanolamine N-methyltransferase (Homo sapiens) (P11086 whole entry, looked up): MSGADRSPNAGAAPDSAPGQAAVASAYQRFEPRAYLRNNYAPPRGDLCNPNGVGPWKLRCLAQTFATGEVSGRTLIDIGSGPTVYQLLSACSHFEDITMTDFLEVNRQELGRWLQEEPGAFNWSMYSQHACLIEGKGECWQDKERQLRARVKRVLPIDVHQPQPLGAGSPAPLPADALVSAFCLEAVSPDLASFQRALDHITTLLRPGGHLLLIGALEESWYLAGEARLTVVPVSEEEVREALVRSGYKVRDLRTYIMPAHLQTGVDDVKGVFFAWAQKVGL
# Sequence of Thioredoxin reductase 1, cytoplasmic (Rattus norvegicus) (O89049 whole entry, looked up): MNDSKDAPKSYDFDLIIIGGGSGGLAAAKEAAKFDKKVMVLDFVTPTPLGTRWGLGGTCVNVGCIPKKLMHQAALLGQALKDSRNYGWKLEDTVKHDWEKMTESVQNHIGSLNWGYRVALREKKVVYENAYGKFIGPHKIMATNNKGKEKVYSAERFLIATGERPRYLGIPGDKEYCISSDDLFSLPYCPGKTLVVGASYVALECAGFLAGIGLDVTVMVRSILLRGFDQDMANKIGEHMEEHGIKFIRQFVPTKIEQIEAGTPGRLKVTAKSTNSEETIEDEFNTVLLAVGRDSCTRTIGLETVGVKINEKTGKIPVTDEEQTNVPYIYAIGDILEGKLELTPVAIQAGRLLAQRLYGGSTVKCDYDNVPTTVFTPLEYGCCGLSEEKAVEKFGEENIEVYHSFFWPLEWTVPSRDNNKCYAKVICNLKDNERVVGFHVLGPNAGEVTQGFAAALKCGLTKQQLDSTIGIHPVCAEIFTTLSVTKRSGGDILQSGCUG
# Sequence of DNA repair nuclease/redox regulator APEX1 (Homo sapiens) (P27695 whole entry, looked up): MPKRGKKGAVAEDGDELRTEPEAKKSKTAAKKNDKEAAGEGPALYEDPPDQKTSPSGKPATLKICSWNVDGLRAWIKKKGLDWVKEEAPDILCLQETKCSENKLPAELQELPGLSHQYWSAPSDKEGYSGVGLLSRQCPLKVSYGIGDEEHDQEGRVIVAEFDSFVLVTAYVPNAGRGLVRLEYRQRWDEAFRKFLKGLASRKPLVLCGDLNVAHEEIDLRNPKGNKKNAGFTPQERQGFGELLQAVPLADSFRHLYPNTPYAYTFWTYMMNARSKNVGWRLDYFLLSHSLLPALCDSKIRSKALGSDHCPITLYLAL
# Sequence of Guanine nucleotide-binding protein G(i) subunit alpha-1 (Homo sapiens) (P63096 whole entry, looked up): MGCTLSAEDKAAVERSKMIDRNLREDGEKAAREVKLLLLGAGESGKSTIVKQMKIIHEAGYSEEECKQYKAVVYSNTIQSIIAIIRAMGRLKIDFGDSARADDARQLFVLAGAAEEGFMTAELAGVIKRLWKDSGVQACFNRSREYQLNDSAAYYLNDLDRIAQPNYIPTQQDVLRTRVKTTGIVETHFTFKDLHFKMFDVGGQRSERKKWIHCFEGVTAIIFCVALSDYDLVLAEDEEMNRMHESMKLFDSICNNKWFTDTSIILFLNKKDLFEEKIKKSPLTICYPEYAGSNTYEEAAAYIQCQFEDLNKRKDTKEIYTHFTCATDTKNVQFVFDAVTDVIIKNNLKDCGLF
# Sequence of ATP-dependent DNA helicase Q1 (Homo sapiens) (P46063 whole entry, looked up): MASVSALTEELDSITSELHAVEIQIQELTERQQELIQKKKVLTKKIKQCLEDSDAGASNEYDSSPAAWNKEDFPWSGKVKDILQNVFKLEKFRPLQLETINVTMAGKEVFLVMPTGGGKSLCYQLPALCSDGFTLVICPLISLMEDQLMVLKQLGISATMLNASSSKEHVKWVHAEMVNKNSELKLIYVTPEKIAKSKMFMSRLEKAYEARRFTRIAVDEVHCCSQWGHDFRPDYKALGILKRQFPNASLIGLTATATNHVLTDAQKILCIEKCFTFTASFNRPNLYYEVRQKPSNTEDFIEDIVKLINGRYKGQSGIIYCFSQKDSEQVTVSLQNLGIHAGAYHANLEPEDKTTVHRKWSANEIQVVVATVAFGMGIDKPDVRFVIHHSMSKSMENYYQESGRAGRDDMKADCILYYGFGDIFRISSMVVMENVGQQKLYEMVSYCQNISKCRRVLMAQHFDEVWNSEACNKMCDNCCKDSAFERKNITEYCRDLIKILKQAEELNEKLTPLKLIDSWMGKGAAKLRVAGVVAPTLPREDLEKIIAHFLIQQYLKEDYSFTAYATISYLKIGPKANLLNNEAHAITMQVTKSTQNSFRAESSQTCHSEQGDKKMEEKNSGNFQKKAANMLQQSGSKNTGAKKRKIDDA
# Sequence of Nicotinamide N-methyltransferase (Homo sapiens) (P40261 whole entry, looked up): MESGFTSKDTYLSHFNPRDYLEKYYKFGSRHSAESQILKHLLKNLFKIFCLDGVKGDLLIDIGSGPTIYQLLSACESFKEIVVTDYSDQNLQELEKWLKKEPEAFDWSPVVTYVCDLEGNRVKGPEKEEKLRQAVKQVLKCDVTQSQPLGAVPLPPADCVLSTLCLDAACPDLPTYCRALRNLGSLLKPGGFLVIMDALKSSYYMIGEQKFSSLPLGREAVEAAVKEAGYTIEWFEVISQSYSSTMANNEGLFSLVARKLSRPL
# Sequence of ATPase family AAA domain-containing protein 5 (Homo sapiens) (Q96QE3 whole entry, looked up, the tested form may be a part): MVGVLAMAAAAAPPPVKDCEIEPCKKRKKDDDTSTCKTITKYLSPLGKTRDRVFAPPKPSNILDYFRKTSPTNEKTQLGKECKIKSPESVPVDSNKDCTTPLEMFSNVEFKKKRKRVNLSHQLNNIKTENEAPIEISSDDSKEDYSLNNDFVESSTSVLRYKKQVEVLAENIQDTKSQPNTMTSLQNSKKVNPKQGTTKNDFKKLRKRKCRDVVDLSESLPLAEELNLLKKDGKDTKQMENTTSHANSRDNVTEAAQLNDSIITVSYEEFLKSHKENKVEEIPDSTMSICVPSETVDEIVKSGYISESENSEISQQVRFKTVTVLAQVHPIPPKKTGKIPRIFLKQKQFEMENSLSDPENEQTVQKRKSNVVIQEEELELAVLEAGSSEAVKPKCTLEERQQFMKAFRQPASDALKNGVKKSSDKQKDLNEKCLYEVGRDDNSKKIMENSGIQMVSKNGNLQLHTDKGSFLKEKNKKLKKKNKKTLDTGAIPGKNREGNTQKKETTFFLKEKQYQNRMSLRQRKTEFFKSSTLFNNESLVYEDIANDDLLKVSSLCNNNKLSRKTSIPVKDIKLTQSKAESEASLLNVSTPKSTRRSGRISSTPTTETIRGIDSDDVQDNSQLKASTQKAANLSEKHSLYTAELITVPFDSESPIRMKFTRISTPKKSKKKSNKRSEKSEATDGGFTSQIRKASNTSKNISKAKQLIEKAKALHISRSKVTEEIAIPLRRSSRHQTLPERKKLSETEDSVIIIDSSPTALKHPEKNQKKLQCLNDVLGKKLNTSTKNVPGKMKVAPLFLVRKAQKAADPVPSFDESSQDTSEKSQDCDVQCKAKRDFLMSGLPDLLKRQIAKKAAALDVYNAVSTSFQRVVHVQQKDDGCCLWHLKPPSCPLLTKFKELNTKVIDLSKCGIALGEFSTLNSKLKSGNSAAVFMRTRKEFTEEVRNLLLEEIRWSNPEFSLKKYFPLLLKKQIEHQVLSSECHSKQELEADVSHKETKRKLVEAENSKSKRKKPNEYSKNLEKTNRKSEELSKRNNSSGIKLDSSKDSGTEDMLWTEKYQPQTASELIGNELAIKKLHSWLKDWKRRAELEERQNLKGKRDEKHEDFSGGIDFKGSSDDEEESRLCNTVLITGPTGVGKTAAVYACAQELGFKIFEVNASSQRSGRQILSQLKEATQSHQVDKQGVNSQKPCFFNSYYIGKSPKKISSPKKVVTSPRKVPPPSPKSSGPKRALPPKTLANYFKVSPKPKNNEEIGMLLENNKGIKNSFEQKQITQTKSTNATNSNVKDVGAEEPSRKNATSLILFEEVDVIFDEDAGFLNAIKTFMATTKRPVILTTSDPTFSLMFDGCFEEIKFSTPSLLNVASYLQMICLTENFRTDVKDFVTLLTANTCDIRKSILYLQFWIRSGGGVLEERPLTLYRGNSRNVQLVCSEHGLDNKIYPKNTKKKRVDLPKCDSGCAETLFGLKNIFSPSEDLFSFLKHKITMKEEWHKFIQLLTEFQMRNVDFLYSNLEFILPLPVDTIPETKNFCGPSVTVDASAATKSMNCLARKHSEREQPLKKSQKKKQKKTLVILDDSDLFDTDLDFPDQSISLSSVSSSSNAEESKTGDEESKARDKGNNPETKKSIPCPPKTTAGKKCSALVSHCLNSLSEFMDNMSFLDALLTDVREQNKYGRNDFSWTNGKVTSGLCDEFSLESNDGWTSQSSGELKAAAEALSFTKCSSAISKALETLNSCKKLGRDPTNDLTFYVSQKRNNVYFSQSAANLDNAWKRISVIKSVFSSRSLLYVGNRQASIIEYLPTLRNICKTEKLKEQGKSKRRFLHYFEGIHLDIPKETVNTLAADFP
# Sequence of Catechol O-methyltransferase (Homo sapiens) (P21964 whole entry, looked up): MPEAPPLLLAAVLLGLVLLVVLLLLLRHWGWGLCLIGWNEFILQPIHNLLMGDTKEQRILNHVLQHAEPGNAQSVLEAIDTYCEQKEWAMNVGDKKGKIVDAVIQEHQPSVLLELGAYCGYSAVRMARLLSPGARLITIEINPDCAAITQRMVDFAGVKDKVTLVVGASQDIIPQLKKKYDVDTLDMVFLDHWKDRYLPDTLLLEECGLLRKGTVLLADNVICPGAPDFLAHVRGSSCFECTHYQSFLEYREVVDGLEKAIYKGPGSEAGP
# Sequence of Calcium and integrin-binding protein 1 (Homo sapiens) (Q99828 whole entry, looked up): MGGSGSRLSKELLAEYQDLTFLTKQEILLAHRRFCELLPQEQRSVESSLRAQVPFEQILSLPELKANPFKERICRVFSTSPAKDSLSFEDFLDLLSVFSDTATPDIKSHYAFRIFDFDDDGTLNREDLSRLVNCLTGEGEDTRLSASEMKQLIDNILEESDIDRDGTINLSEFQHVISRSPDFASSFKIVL
smiles,measurement,setting,value
Nc1c(S(=O)(=O)O)cc(Nc2ccc(Nc3nc(Cl)nc(Nc4ccc(S(=O)(=O)O)cc4)n3)c(S(=O)(=O)O)c2)c2c1C(=O)c1ccccc1C2=O,Potency,[1],> 46 µM (inactive)
same,outcome,[2],inactive
same,outcome,[3],inactive
same,outcome,[4],inactive
same,Potency,[5],251 nM (active)
same,Potency,[6],3.98 µM (active)
same,Potency,[7],1 µM (active)
same,outcome,[8],inactive
same,Potency,[9],inactive
same,outcome,[10],inactive
same,Potency,[11],inactive
O=C1c2ccccc2C(=O)c2c(NCCc3ccc(O)cc3)ccc(NCCc3ccc(O)cc3)c21,Potency,[12],inactive
same,Potency,[13],14.6 µM (active)
same,Potency,[14],8.91 µM (active)
same,outcome,[10],inactive
Cn1c(CNc2cccc(C(=O)NCc3ccccc3C(F)(F)F)c2)nnc1-c1ccncc1,Potency,[15],10.3 µM (active)
Cc1cncc2cccc(S(=O)(=O)N3CCCNC[C@@H]3C)c12,Potency,[15],3.66 µM (active)
C[C@H](Cc1ccccc1)Nc1ncnc2c1ncn2[C@@H]1O[C@H](CO)[C@@H](O)[C@H]1O,Potency,[12],inactive
same,Potency,[14],inactive
same,outcome,[10],inactive
same,outcome,[16],inactive
same,Potency,[11],inactive
same,activity,[17],-28.1%
same,"activity change, negative = inhibition",[18],-3.97%
same,activity,[19],4.48%
same,activity,[20],-12.3%
